This is a sample that favours compounds with a hit; in the whole collection about 6.1% have one here.
RORgamma inh = inhibitors of mouse ROR gamma transcriptional activity; P51450; hit rate 5.4% among 310,000; Drosophila S2 Gal4-RORgamma UAS-luciferase reporter, 20 h; Potency, µM (titrated, usually from 53.6 µM), without a hit: at the top dose activity change, negative = inhibition, usual class: inhibitors; also: % is scaled to controls: 0 for no effect and ±100 for the full control effect; nearly all actives have a fitted effect of over 60% in size
Target sequence (P51450 whole entry, looked up, the tested form may be a part): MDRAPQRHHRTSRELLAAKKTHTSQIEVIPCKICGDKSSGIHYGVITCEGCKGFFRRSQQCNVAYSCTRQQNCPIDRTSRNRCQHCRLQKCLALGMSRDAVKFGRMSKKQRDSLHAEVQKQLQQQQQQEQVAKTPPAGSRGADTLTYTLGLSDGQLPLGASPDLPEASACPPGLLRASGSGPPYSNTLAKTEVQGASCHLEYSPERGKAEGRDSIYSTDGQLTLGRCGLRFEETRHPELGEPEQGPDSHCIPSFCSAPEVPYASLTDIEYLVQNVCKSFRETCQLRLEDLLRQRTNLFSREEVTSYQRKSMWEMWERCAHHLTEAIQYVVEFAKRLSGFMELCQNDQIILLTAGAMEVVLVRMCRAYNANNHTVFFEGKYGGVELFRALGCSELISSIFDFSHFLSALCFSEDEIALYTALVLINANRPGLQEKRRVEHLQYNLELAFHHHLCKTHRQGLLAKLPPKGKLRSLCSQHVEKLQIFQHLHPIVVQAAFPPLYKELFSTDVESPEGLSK
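Compounds are pin-transferred onto Drosophila Schneider cells expressing a copper-inducible Gal4–ROR gamma transactivation domain fusion. After 1 hr, copper sulfate is added to 700 uM final; luciferase is read 20 hr later.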
Gal4-VP16 FLuc = Gal4-VP16 reporter inhibition counter-screen; Drosophila S2 Gal4-VP16 UAS-luciferase, luminescence, 20 h; Potency, µM (series often up to 53.6 µM), without a hit: top-dose activity, negative = inhibition, usual class: inhibitors; hit rate 3.5% among 310,000; AID 2546;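 also: Gal4-VP16 expression switched on by copper sulfate through the metallothionein promoter; % is scaled to controls: 0 for no effect and ±100 for the full control effect; nearly all actives have a fitted effect of over 50% in size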
ATXN viability = viability counter-screen for ATXN expression inhibitors; S2 cells (HEK-293 line with an ATXN2-luciferase reporter) viability, CellTiter-Fluor protease fluorescence, 24 h; Potency, µM (series often up to 56.7 µM), usual class: cytotoxic; hit rate 0.49% among 400,000; also: nearly all actives have a fitted effect of over 40% in size
ATXN2 expr inh = reduces ATXN2 reporter expression in HEK-293 cells; AID 1745845; Potency, µM (doses to about 57 µM), for the others: at the top dose activity change, negative = inhibition, most hits filed as inhibitors; hit rate 0.72% among 360,000; HEK-293 ATXN2-luciferase reporter, luminescence, 24 h; also: % is scaled to controls: 0 for no effect and ±100 for the full control effect; nearly all actives have a fitted effect of over 55% in size
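qHTS (up to 57 uM final) was run with 24 h compound exposure of reporter cells at 37 °C. Each well was multiplexed: SteadyGlo luminescence measured ATXN2-luciferase expression after a fluorogenic Gly-Phe-AFC viability readout (25 uM final).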
HepG2 tox = HepG2 cytotoxicity, counter-screen for TGF-b inhibitors; HepG2 CAGA-GFP viability, ATP luminescence, 18 h; Potency, µM (titrated, usually from 46.1 µM), for the others: at the top dose activity change, negative = cytotoxicity, most hits filed as cytotoxic; hit rate 0.76% among 410,000
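CellTiter-Glo luminescence gave cytotoxicity after 18 hours at 37 degrees C. The cells were HepG2 CAGA-GFP in 1% FBS DMEM, stimulated with 500 pg/mL TGF-beta after compound addition. %Activity was normalised to no-cell wells (complete cell-killing) and DMSO (no toxicity), and curves were fitted and classified.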
TGFb SMAD3 inh = TGF-b pathway inhibition | HepG2 CAGA-GFP TGF-b/SMAD3 reporter, GFP fluorescence, 18 h; TGF-beta stimulated, 500 pg/mL final | hit rate 1.2% among 410,000 | AID 588855 | Potency, µM (highest dose often 46.1 µM), for the others: at the highest dose activity, negative = inhibition, most hits filed as inhibitors; also: % is scaled to controls: 0 for no effect and ±100 for the full control effect; nearly all actives have a fitted effect of over 65% in size
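HEPG2 CAGA-GFP, 1000 cells/well; 2 h settle, 37 C; cpd via pin tool; TGF-b 500 pg/mL final; 18 h, 37 C; GFP imaging ex488/em500-530; %Activity normalised to -TGF-b and +DMSO controls; CRC fit, curve class.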
* = called active by the depositor. Calls follow the shape of the dose curve; as a rule, active = well fitted curve in the direction sought with a large enough effect; inconclusive = small, poorly fitted or top-dose-only effect, or another doubt; inactive = no such curve, though single readings can be large; an effect the other way counts as inactive or inconclusive. Potency is read from the fitted curve at half-maximal effect.

COc1cc(CNCc2cc3ccc(F)cc3nc2N2CCOCC2)cc(OC)c1OC was read as ATXN viability inactive.
`CCc1nc(N)nc(N)c1-c1ccc(NCCN)c([N+](=O)[O-])c1` gave ATXN viability inconclusive, ATXN2 expr inh -32% and TGFb SMAD3 inh inconclusive.
For COCc1ccc(CN2Cc3ccccc3OC(c3ccccc3F)C2)o1 (stereo not given) the results were ATXN viability inactive.
Screening CC(C)C(=O)Nc1nnc(CSCc2ccccc2F)s1 returned RORgamma inh 22%, Gal4-VP16 FLuc -1%, ATXN viability inactive, ATXN2 expr inh 7%, HepG2 tox 4% and TGFb SMAD3 inh -3%.
O=C(O)c1ccccc1O[C@@H]1O[C@H](C(=O)O)[C@@H](O)[C@H](O)[C@H]1O was read as RORgamma inh 6% and Gal4-VP16 FLuc -3%.
Screening CCC/C(=C1/c2ccccc2C(=O)N1c1ccccc1)c1ccc2[nH]ccc2c1 returned ATXN viability inconclusive, ATXN2 expr inh -9%, HepG2 tox -28% and TGFb SMAD3 inh 11µM*.
For CC(=O)c1c(C)[nH]c(=S)c(C#N)c1-c1ccc(Cl)cc1 the results were RORgamma inh inconclusive, Gal4-VP16 FLuc inconclusive, ATXN viability inactive, ATXN2 expr inh -9%, HepG2 tox 0% and TGFb SMAD3 inh 18%.
Cc1ccc(CNc2ccc([N+](=O)[O-])cc2C(N)=O)cc1 was read as ATXN viability inconclusive, ATXN2 expr inh 42%, HepG2 tox 15% and TGFb SMAD3 inh 20%.
Cc1ccc(S(=O)(=O)N[C@@H](Cc2ccccc2)C(=O)CCl)cc1 was read as RORgamma inh inconclusive, Gal4-VP16 FLuc 16µM*, ATXN viability 32µM*, ATXN2 expr inh inconclusive, HepG2 tox -94% and TGFb SMAD3 inh inconclusive.
For Cc1ccccc1NC(=S)N/N=C/c1ccc(O)cc1O the results were RORgamma inh inconclusive, Gal4-VP16 FLuc inconclusive, ATXN viability inconclusive, ATXN2 expr inh inconclusive, HepG2 tox -4% and TGFb SMAD3 inh -21%.
For Cc1ccnc(NC(=O)c2sc3ccccc3c2Cl)c1 the results were RORgamma inh 0.28µM*, Gal4-VP16 FLuc 1.4µM*, ATXN viability inactive, ATXN2 expr inh -27%, HepG2 tox -13% and TGFb SMAD3 inh inconclusive.
Screening CC1CCN(S(=O)(=O)c2ccc(NC(=S)NC(=O)c3ccc(Cl)cc3)cc2)CC1 returned RORgamma inh 2µM*, Gal4-VP16 FLuc 4µM*, ATXN viability inactive, ATXN2 expr inh -14%, HepG2 tox -50% and TGFb SMAD3 inh 16%.
Cc1ccc(C(=O)/C=C2/NC(=O)CS2)cc1 was read as RORgamma inh inconclusive, Gal4-VP16 FLuc inconclusive, ATXN viability inconclusive, ATXN2 expr inh 22%, HepG2 tox -13% and TGFb SMAD3 inh 4%.
Screening COc1ccc(Br)cc1/C=N/n1c(-c2ccccc2)n[nH]c1=S returned RORgamma inh inconclusive, Gal4-VP16 FLuc -20%, ATXN viability inactive, ATXN2 expr inh -37%, HepG2 tox -35% and TGFb SMAD3 inh -9%.
COc1ccc(-c2cn3c(n2)sc2cc(C(=O)Nc4ccc(C)c(C)c4)ccc23)cc1 was read as HepG2 tox 2% and TGFb SMAD3 inh -2%.
For CCCCC(=O)NC(c1ccc(N(C)C)cc1)c1ccc2cccnc2c1O (stereo not given) the results were RORgamma inh 5µM*, Gal4-VP16 FLuc 3.2µM*, ATXN viability inconclusive, ATXN2 expr inh inconclusive, HepG2 tox -62% and TGFb SMAD3 inh inconclusive.
Screening CC(C)Oc1ccc(CNC(=O)c2cccc(NC(=O)c3nsc4ccccc34)c2)cc1 returned ATXN viability inconclusive, ATXN2 expr inh 35%, HepG2 tox -24% and TGFb SMAD3 inh inconclusive.
For CCC(=O)NC(=S)Nc1ccc(NC(=O)c2ccco2)cc1 the results were RORgamma inh -19%, Gal4-VP16 FLuc 8%, ATXN viability inactive, ATXN2 expr inh 9%, HepG2 tox -16% and TGFb SMAD3 inh -14%.
`Cc1ccc(S(=O)(=O)N2CCOCC2)cc1C(=O)Nc1nc2ccccc2[nH]1` gave RORgamma inh 16µM*, Gal4-VP16 FLuc 18µM*, ATXN viability inactive, ATXN2 expr inh 2%, HepG2 tox 3% and TGFb SMAD3 inh inconclusive.
`COc1cc2nc(CN(CCC(C)C)Cc3nc4cc(OC)c(OC)cc4c(=O)[nH]3)[nH]c(=O)c2cc1OC` gave RORgamma inh 0.79µM*, Gal4-VP16 FLuc 6.3µM*, ATXN viability inactive, ATXN2 expr inh -1%, HepG2 tox -6% and TGFb SMAD3 inh 1%.
For COc1ccc(C(=O)C[n+]2cccc3cc(Cl)ccc32)cc1 the results were HepG2 tox -28% and TGFb SMAD3 inh -4%.
For Cc1cc(CN(C)C(=O)c2cc(COc3ccc4ncccc4c3)on2)on1 the results were RORgamma inh 7.9µM*, Gal4-VP16 FLuc 3.2µM*, ATXN viability inactive, ATXN2 expr inh -10%, HepG2 tox -18% and TGFb SMAD3 inh -12%.
`Nc1ccccc1N=Cc1ccc(-c2cccc(Cl)c2)o1` gave RORgamma inh inconclusive, Gal4-VP16 FLuc 13µM*, ATXN viability inactive, ATXN2 expr inh 0%, HepG2 tox -35% and TGFb SMAD3 inh inconclusive.
Screening CCOC(=O)CC(NC(=O)CCc1c(C)nc2c(-c3ccccc3)c(C)nn2c1C)c1ccc(OC(C)C)cc1 (stereo not given) returned ATXN2 expr inh inconclusive, HepG2 tox -35% and TGFb SMAD3 inh 16µM*.
For CN(C)c1ccc(-c2cc(N(C)Cc3ccco3)ncn2)cc1 the results were RORgamma inh inconclusive and Gal4-VP16 FLuc -29%.
CCOc1ccc(NC(=O)c2oc(=O)c3ccccc3c2-c2ccc(C)cc2)cc1 was read as ATXN viability inactive, ATXN2 expr inh -14%, HepG2 tox -3% and TGFb SMAD3 inh -6%.
`COc1ccc(-n2c(=O)c(-c3cccs3)nc3cnc(N4CCNCC4)nc32)cc1` gave RORgamma inh inconclusive and Gal4-VP16 FLuc 10µM*.
For O=S(=O)(NCc1ccco1)c1ccc2c(c1)Cc1ccccc1-2 the results were RORgamma inh inconclusive, Gal4-VP16 FLuc 8.9µM*, ATXN viability inactive, ATXN2 expr inh 48%, HepG2 tox 73% and TGFb SMAD3 inh 10%.
`CN1CCC(=O)N(C(CSc2ccc(Br)cc2)Cc2ccccc2)CC1` (stereo not given) gave RORgamma inh 22%, Gal4-VP16 FLuc 2%, HepG2 tox -14% and TGFb SMAD3 inh -2%.
`COc1ccc(OC)c2sc(N3CCN(C(=O)C(C)(C)C)CC3)nc12` gave ATXN viability inactive, ATXN2 expr inh 18%, HepG2 tox 1% and TGFb SMAD3 inh -12%.

Screening results: PubChem, National Center for Advancing Translational Sciences (NCATS)
